A short description of test [1]: Nuclear factor erythroid 2-related factor 2/antioxidant responsive element (Nrf2/ARE) small molecule agonists: qHTS cell viability counter screen in human keratinocytes (AID 1919968; active = well fitted curve in the direction sought with a large enough effect in the repeat runs; an effect the other way counts as inactive or inconclusive; note: nearly all actives have a fitted effect of over 55% in size). An outline of the steps:
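Seed 1,500 KeratinoSens cells per well, then incubate 5 h at 37 C/5% CO2. Add compounds in DMSO and incubate 23 h. Add CellTiter-Fluor, wait 1 h and read fluorescence.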
(In general: qHTS replaces the single test concentration by a dilution series.)

The nature of test [2]: Nuclear factor erythroid 2-related factor 2/antioxidant responsive element (Nrf2/ARE) small molecule agonists: luciferase reporter gene qHTS assay in human keratinocytes (AID 1919969). Note: nearly all actives have a fitted effect of over 35% in size. Background: In a reporter assay the amount or activity of a reporter protein is the signal.
Test [3] in a line: p53 small molecule agonists, cell-based qHTS assay with rat liver microsomes: qHTS cell viability counter screen (AID 1963580). Note: nearly all actives have a fitted effect of over 45% in size. The essentials:
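Intracellular ATP, by CellTiter-Glo luminescence, defines viability. HCT-116 p53RE-bla cells, 4,000 per well, were compound-treated in the presence of rat liver microsomes and NADPH for 16 h at 37 C.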

Test [4] is described as follows: p53 small molecule agonists, cell-based qHTS assay: qHTS cell viability counter screen (AID 1963581). Note: nearly all actives have a fitted effect of over 45% in size. The essentials:
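Cells: HCT-116 with p53 response element-driven beta-lactamase. Treatment: 16 h, 37 C, compounds in DMSO. Read: CellTiter-Glo luminescence after 30 min RT.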

Test [5] deals with 5-hydroxytryptamine receptor 2A (Homo sapiens) (UniProt P28223). The test can be described thus: 5-hydroxytryptamine receptor 2A (HTR2A) small molecule antagonists, cell-based qHTS assay (AID 1963586). Note: nearly all actives have a fitted effect of over 45% in size. An outline of the steps:
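Antagonist-mode intracellular calcium assay: DOI (4 nM) added after 5 min compound pre-incubation at room temperature to dye-loaded HTR2A-CHO cells. Fluorescence followed for 3 min, sampled every second.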

For test [6] the target is unchanged. The test can be described thus: 5-hydroxytryptamine receptor 2A (HTR2A) small molecule agonists, cell-based qHTS assay (AID 1963587). Note: nearly all actives have a fitted effect of over 30% in size. Note: potency is the fitted concentration of half-maximal effect. An outline of the steps: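 Kinetic calcium-flux fluorescence (2 min, 1 sec intervals) after compound addition in agonist mode. HTR2A-CHO cells were cultured 18 h, then dye-loaded 1 h at 37 C.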
The target of test [7] is Muscarinic acetylcholine receptor M1 (Homo sapiens) (UniProt P11229). The test can be described thus: Cholinergic receptor muscarinic 1 (CHRM1) small molecule agonists, cell-based qHTS assay (AID 1963589). Note: nearly all actives have a fitted effect of over 35% in size. The essentials:
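Agonist-mode qHTS in CHO cells stably carrying human muscarinic M1. Intracellular calcium is tracked by fluorescence every second after compound transfer; each compound runs at 15 concentrations in three independent runs.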

In test [8] the target is D(2) dopamine receptor (Homo sapiens) (UniProt P14416). Briefly: Dopamine D2 receptor (DRD2) small molecule agonists, cell-based qHTS assay (AID 1963594). Note: nearly all actives have a fitted effect of over 35% in size. An outline of the steps: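 cAMP accumulation in DRD2-HEK293 cells measured by HTRF after 1 h detection; compounds added 10 min before NKH477 (200nM […]) forskolin-analogue stimulation, 30 min at room temperature, with Ro20-1724 present at 0.1 mM final.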

Test [9] has the same target. Briefly: Dopamine D2 receptor (DRD2) small molecule antagonists, cell-based qHTS assay (AID 1963595; active = well fitted inhibition curve with a large enough effect in the signal ratio in the repeat runs, with a control signal flat; the % refers to the signal ratio). The essentials:
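HEK293 cells stably expressing DRD2 were preincubated with 0.1 mM Ro20-1724, then with compound for 10 min at room temperature. Cells were stimulated with 200 nM NKH477 plus 12 nM quinpirole for 30 min, and cAMP was read by HTRF.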

Test [10] has as its target KiSS-1 receptor (Homo sapiens) (UniProt Q969F8). Briefly: Human kisspeptin (KISS1R) small molecule agonists, calcium flux assay in KISS1R-HEK293 cells (AID 1920064; active = well fitted curve in the direction sought with a large enough effect in the repeat runs; an effect the other way counts as inactive or inconclusive). An outline of the steps:
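Cells plated and incubated 18 h; dye added, 1 h at 37 C; compounds in DMSO pinned in; signal read at 480/540 nm every second for 3 min. Each compound tested at 15 concentrations in triplicate.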
Background: A change in cytosolic calcium serves as a functional read-out for many receptors and channels.

Test [11] in a line: G protein-coupled receptor (GPCR) small molecule agonists, calcium flux assay: HEK293 wild type cell line counter screen (AID 1920065). An outline of the steps:
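Counter-screen of the Tox21 10K library for non-specific calcium release: dye-loaded cells received compounds in DMSO and were monitored by kinetic fluorescence (480/540 nm, 3 min). Fifteen concentrations, run in triplicate.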

Test [12] is described as follows: p53 small molecule agonists, cell-based qHTS assay with human liver microsomes (AID 1963577).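 Note: p53 response element beta-lactamase reporter cells with liver microsomes plus NADPH.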 An outline of the steps: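 p53RE-bla cells; 5 h settle, 37 C/5% CO2; cpd + HLM 0.5 mg/mL + NADPH 0.5 mg/mL (final); 16 h 37 C; LiveBLAzer 2 h RT dark; fluorescence readout.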
Test [13] is described as follows: p53 small molecule agonists, cell-based qHTS assay with rat liver microsomes (AID 1963578). The essentials:
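Rat liver microsome activation: microsomes 0.5 mg/mL, NADPH 0.5 mg/mL final; p53RE-bla cells, 16 h 37 C; LiveBLAzer readout, 2 h RT dark.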

Test [14] is described as follows: p53 small molecule agonists, cell-based qHTS assay with human liver microsomes: qHTS cell viability counter screen (AID 1963579). Note: nearly all actives have a fitted effect of over 45% in size. The essentials:
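Luminescent CellTiter-Glo read-out, 30 min at room temperature, gauged cytotoxicity in p53RE-bla cells exposed 16 h at 37 C to DMSO-dissolved compounds with metabolic activation by human liver microsomes and NADPH, each 0.5 mg/mL final.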

Test [15] is described as follows: p53 small molecule agonists, cell-based qHTS assay (AID 1963582; active = well fitted activation curve with a large enough effect in the signal ratio in the repeat runs, not every such curve was filed as active; the % refers to the signal ratio). The essentials: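 Quantitative HTS in p53RE-bla cells: after a 5 h settling period, compounds delivered in DMSO were left on cells for 16 h at 37 C, and reporter induction was measured as fluorescence following 2 h substrate loading.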
The target of test [16] is Muscarinic acetylcholine receptor M1 (Homo sapiens) (UniProt P11229). Briefly: Cholinergic receptor muscarinic 1 (CHRM1) small molecule antagonists, cell-based qHTS assay (AID 1963588). Note: nearly all actives have a fitted effect of over 40% in size. An outline of the steps:
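CHRM1-CHO calcium-flux assay, antagonist mode. Cells were seeded 18 h, dye-loaded 1 h at 37 C and given compound for 5 min at RT, then acetylcholine was added at 50nM. FDSS fluorescence was read 3 min; 15 concentrations, three runs.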

Test [17] can be described thus: cAMP Responsive Elements (CRE) small molecule agonists, cell-based qHTS assay (AID 1963590). An outline of the steps: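 Agonist mode qHTS in CRE-bla HEK 293T cells: compounds dosed from DMSO for 3 h at 37 C/5% CO2, followed by LiveBLAzer B/G FRET substrate for 2 h at room temperature.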
Test [18] is described as follows: cAMP Responsive Elements (CRE) small molecule antagonists, cell-based qHTS assay (AID 1963591; active = well fitted inhibition curve with a large enough effect in the signal ratio in the repeat runs, not every such curve was filed as active; the % refers to the signal ratio). The essentials:
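Antagonist mode: test compounds are co-incubated with the adenylyl cyclase activator NKH477 (0.25 uM final) on CRE-bla HEK293T cells for 3 h at 37 °C, followed by LiveBLAzer substrate loading.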

The target of test [19] is Beta-2 adrenergic receptor (Homo sapiens) (UniProt P07550). The test can be described thus: Adrenergic beta2 receptor (ADRB2) small molecule antagonists, cell-based qHTS assay (AID 1963592). Note: nearly all actives have a fitted effect of over 50% in size. Note: potency is the fitted concentration of half-maximal effect. The essentials:
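Cells (CHO, stable ADRB2 overexpression) incubated 18-20hr at 37C; compounds added from DMSO; agonist mix (1nM isoproterenol, 100uM IBMX, 25uM Ro-20-1724) added; 0.5hr RT; d2-cAMP and anti-cAMP-cryptate added; 1hr RT; 665/615 nm read.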

The target is the same in test [20]. Briefly: Adrenergic beta2 receptor (ADRB2) small molecule agonists, cell-based qHTS assay (AID 1963593).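 Note: CHO cells stably overexpressing human ADRB2.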 The essentials:
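CHO cells stably over-expressing ADRB2 were plated overnight at 37C, then dosed with compounds plus a stimulation mix containing 100uM IBMX and 25uM Ro-20-1724 for 0.5hr at room temperature. cAMP was measured by HTRF competition, 1hr.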

Molecules are shown by their SMILES. Where “and” joins values, the source holds several entries; their conditions need not be identical. Equal values may be shown once. Inconclusive results are not listed. Some structures have more than one record in an assay (separate samples or runs), and their calls can disagree. Calls of active or inactive are those of the source. Unless noted, calls come from the whole dose curve.

Chain of KiSS-1 receptor (Homo sapiens) (Q969F8 whole entry, looked up): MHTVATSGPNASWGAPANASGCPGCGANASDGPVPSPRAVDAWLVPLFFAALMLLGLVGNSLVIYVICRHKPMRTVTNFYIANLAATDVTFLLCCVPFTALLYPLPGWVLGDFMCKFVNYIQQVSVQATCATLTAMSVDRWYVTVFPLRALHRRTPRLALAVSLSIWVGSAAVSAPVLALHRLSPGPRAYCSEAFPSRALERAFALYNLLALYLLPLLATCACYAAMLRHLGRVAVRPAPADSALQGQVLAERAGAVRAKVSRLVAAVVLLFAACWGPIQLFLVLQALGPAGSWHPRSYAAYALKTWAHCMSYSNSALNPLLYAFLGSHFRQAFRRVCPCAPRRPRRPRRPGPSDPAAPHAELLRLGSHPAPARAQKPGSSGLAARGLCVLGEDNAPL
Chain of 5-hydroxytryptamine receptor 2A (Homo sapiens) (P28223 whole entry, looked up): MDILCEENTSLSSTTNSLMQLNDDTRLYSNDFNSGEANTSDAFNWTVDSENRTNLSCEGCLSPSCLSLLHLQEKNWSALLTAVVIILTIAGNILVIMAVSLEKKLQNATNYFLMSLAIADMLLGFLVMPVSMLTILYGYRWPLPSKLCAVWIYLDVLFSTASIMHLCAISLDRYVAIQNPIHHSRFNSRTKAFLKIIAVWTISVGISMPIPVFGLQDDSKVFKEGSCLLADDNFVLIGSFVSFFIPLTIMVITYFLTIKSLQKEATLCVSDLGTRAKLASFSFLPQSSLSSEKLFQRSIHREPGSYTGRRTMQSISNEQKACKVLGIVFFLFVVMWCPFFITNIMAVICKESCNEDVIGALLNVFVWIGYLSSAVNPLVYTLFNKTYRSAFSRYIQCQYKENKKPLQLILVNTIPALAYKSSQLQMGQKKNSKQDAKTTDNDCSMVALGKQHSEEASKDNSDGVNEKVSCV
Chain of Beta-2 adrenergic receptor (Homo sapiens) (P07550 whole entry, looked up): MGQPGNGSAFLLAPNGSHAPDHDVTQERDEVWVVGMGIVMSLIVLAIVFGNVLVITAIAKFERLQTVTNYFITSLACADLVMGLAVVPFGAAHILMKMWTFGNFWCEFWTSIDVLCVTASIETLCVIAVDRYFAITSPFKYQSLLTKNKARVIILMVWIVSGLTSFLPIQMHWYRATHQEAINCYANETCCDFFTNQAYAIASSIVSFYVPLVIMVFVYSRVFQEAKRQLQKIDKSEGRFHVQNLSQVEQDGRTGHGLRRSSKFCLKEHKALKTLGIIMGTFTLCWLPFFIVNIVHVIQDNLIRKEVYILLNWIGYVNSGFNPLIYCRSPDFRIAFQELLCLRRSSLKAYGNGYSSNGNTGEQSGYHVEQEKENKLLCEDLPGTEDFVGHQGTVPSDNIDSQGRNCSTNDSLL
Chain of D(2) dopamine receptor (Homo sapiens) (P14416 whole entry, looked up): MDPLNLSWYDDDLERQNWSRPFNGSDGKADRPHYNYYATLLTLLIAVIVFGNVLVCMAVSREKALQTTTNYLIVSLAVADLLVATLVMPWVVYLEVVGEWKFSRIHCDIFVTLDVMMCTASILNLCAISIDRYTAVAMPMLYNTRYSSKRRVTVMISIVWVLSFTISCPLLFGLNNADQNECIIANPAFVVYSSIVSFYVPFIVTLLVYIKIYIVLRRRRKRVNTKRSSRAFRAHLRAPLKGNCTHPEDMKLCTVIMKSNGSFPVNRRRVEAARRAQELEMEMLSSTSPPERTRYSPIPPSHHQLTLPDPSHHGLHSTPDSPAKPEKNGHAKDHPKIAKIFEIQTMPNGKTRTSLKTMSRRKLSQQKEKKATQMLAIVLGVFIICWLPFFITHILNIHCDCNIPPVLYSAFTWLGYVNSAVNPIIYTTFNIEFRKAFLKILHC
Chain of Muscarinic acetylcholine receptor M1 (Homo sapiens) (P11229 whole entry, looked up): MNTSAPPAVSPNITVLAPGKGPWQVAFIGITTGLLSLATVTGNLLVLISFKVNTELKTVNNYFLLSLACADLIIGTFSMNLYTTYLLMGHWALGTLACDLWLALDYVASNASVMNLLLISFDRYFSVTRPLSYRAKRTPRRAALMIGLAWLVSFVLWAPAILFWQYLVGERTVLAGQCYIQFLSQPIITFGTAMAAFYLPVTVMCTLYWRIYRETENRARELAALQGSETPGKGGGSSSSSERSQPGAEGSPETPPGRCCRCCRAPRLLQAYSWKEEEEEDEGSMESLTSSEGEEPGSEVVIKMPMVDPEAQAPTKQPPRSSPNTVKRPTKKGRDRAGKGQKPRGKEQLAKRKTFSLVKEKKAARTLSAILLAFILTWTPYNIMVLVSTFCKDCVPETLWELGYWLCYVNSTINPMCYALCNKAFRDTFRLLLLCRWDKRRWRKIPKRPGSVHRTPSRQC

On to `CCOC(=O)C(C)Oc1ccc(Oc2cnc3cc(Cl)ccc3n2)cc1` (stereo not drawn), for which the Potency entry in [1], in test [2], in [3], in test [4], in test [5] and in test [6] was “inactive” each time. Moreover, the Potency entry in [7], in [8] and in test [9] was “inactive” each time.

In the case of `Cc1ccc(C(C)(C)C)cc1`, the Potency result in test [1], in test [2], in test [10], in test [11], in test [12] and in test [13] was “inactive” in each case. For the same compound, the Potency entry in test [14], in test [3], in [4], in test [15], in test [5] and in test [6] was “inactive” throughout. Also, the Potency result in test [16], in [7], in test [17], in test [18], in test [19] and in test [20] was “inactive” each time. The Potency result in [8] and in test [9] was “inactive” each time.

Turning to `CCCCOCCOCCOCCO`, the Potency entry in test [1], in test [2], in test [12], in test [13], in [14] and in test [3] was “inactive” in each case. In addition, the Potency result in test [4], in [15], in [5], in test [6], in test [16] and in [7] was “inactive” throughout. Also, the Potency entry in test [17], in test [18], in test [20], in test [8] and in [9] was “inactive” in each case. Besides, the Potency in test [19] is 30.3 µM (active) and inactive.

Consider `CC(C)(C)C(=O)C1C(=O)c2ccccc2C1=O`, for which the Potency entry in test [1], in test [2], in test [13], in test [3], in [4] and in [15] was “inactive” throughout. For the same compound, the Potency result in test [5], in test [6], in test [16], in [7], in test [17] and in [18] was “inactive” throughout. Besides, the Potency entry in [19], in [8] and in test [9] was “inactive” in each case.

On to `C=CCn1cc[n+](C)c1`, for which the Potency result in test [1], in [2], in test [10], in test [11], in test [12] and in test [13] was “inactive” in each case. Besides, the Potency result in test [14], in test [3], in [4], in test [15], in test [5] and in [6] was “inactive” each time. The Potency entry in test [16], in test [7], in test [17], in test [18], in test [19] and in test [20] was “inactive” each time. For the same compound, the Potency result in [8] and in test [9] was “inactive” in each case.

Turning to `O=C[C@H](O)[C@@H](O)[C@H](O)[C@H](O)CO`, the Potency entry in test [1], in test [2], in [10], in test [11], in test [12] and in test [13] was “inactive” in each case. The Potency result in test [14], in test [3], in [4], in test [15], in test [5] and in test [6] was “inactive” each time. For the same compound, the Potency entry in [16], in [7], in test [17], in [18], in test [20] and in test [8] was “inactive” throughout. For the same compound, in test [9], the Potency result was “inactive”.

Take `N[C@H](Cc1c[nH]c2ccccc12)C(=O)O`: the Potency result in [1], in [2], in test [11], in test [3], in test [4] and in test [5] was “inactive” in each case. Besides, the Potency entry in [7], in test [17], in test [18], in [19], in [20] and in [8] was “inactive” in each case. The Potency entry in test [9] was “inactive”. Besides, the Potency entry in test [6] was “inactive and 19 µM (active)”.

In the case of `CCC(=O)c1ccc(O)cc1`, the Potency result in test [1], in [2], in test [12], in test [13], in test [14] and in test [3] was “inactive” throughout. Besides, the Potency result in test [4], in test [15], in test [5], in test [6], in [16] and in test [7] was “inactive” throughout. Moreover, the Potency result in [17], in test [18], in [19], in test [20], in test [8] and in test [9] was “inactive” in each case.
